Data published in the supplement of paper PMC11417369.
± gives the standard deviation of the averaged measurements. The full ranking holds about 25,000 sequences; the median of “ln(normalized median fluorescence intensity)” is about 8.9, and the highest 2% start at about 10. Shown is part of a subset that was picked to be rich in the highest values.

Tested on: PfAP2-LT AP2 domain (GST-tagged)
Test: gcPBM binding intensity (ln(normalized median fluorescence intensity)); higher = stronger DNA binding
How it was run: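 Binding of GST-tagged P. falciparum DNA-binding domains, expressed in E. coli and used at about 25 μg on average, was carried out for 1 h in 1× PBS containing 1% milk, 0.2 mg/ml BSA, 0.5% salmon testes DNA and 0.03% Triton X-100. The target was an Agilent 4 × 180k array of primer-extended double-stranded 36-bp intergenic genomic probes plus negative controls, read with Alexa488 anti-GST antibody at 488 nm. Binding intensity is the highest Masliner-normalised natural-log median intensity across replicate spots of either probe orientation.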

“ATGAAAAAAAATAAAAAATATATATATATATATATA [CACACA_negctrl_site236]” and “ATATATATATAAATATAAATATATATATATATATAT [CACACA_negctrl_site1685]” are within error of each other in “gcPBM binding intensity (ln)” value: 9.4 ± 0.4 for the first, 9.02 ± 0.23 for the second.

First: AGGAAAAAAAAAATGTGTACTTAAAAAAAAAAAATT [XGTACX_site1471]
Second: ACCTTTTGGATTATATGTACATATATATATATATAT [XGTACX_site2687]
The “gcPBM binding intensity (ln)” value of the first is lower: 8.51 ± 0.65 for the first, 9.61 ± 0.26 for the second.

“CACAAAAGTAAGCACGCACACACAACCTGAAATAAA [CACACA_site166]” and “ATTTTTTTTATTTTTTATATAATTTTTTTATATTAT [CACACA_negctrl_site1521]” are within error of each other in “gcPBM binding intensity (ln)” value: 9.59 ± 0.44 for the first, 8.69 ± 0.5 for the second.

“ATGCAAATGTGCATCACACACACTAATGGGTATGTA [CACACA_site2893]” and “AATTAAATGATTTATACATGCATATAAATATAAATA [TGCATGCA_site579]” are within error of each other in “gcPBM binding intensity (ln)” value: 9.41 ± 0.31 for the first, 8.71 ± 0.43 for the second.

CGATTTTTTAAGTTTGTGCACTTAAAAACTATAACA and “GATGAAAATAGAAATACACACTAAAAAATAAAATTA [CACACA_site4764]” are within error of each other in “gcPBM binding intensity (ln)” value: 8.53 ± 0.47 for the first, 8.85 ± 0.52 for the second.

“ATATACATATTCTTGTGTACATAAAAATTTATATAT [XGTACX_site8726]” and “AAAAAAAAAAAAGAACGTACAAATTAATTTATAGAA [XGTACX_site5584]” are within error of each other in “gcPBM binding intensity (ln)” value: 8.74 ± 0.35 for the first, 8.73 ± 0.57 for the second.

Compared with “TTAAAAAATCACAACACACACACACCCAAAAAAAAA [CACACA_site1445]”, “TTTACATTAAATCACGCACACAAAAAAAAAAAAAAA [CACACA_site2418]” is lower in “gcPBM binding intensity (ln)” value: 9.77 ± 0.26 for the first, 8.94 ± 0.37 for the second.

First: TTAAAAAATCACAACACACACACACGCAAAAAAAAA [CACACA_site6793]
Second: ATTCAAAAGATGTATACACACATGTGGATAATATAA [CACACA_site2443]
The “gcPBM binding intensity (ln)” value of the first is higher: 10.1 ± 0.21 for the first, 9.21 ± 0.48 for the second.

“TATATATAATATGAATGTACACAAAAAGGTAATACA [XGTACX_site6202]” and “AATATAAGCAAATACACACACACATATAAATATGTA [CACACA_site7741]” are within error of each other in “gcPBM binding intensity (ln)” value: 9.11 ± 0.62 for the first, 9.85 ± 0.35 for the second.

“ACAAAAAAAATAAGCACACATATATATATATATATA [CACACA_site816]” and “ATACAACAAAAATAAGCACACACAAATATACATACA [CACACA_site9201]” are within error of each other in “gcPBM binding intensity (ln)” value: 10.1 ± 0.38 for the first, 9.7 ± 0.4 for the second.

First: AAACAAAAAAAATAAGCACACATATATATATATATA [CACACA_site8173]
Second: AATATAAGCAAATACACACACACATATATATATATA [CACACA_site3805]
The “gcPBM binding intensity (ln)” value of the first is lower: 9.6 ± 0.57 for the first, 10.29 ± 0.035 for the second.

Compared with “AATAAAGCAATAAATACACACATATATATATATATA [CACACA_site2934]”, “AAATCTTAATAAAGTTGTACATAATTATGTTTAATA [XGTACX_site3348]” is lower in “gcPBM binding intensity (ln)” value: 9.955 ± 0.0071 for the first, 8.55 ± 0.49 for the second.

With “TAATGGAATAAAAATTGTACATATTTTTTTTTTTTT [XGTACX_site7669]” the “gcPBM binding intensity (ln)” value was 8.45 ± 0.36.
